Measurements taken from PubChem BioAssay AID602400 (Sanford-Burnham Center for Chemical Genomics, 2012).
A number with no mark means an inactive call. Active and inactive are the calls of the source. The rule behind the calls is not given here.

Assay: Bfl-1 counter-screen inhibitors, SAR follow-up, counter-screen for UBC13 polyubiquitination inhibitor project, biochemical, set 4 (AID 602400)
Details: Bfl-1 counterscreen for UBC13 inhibitors

| SMILES | IC50 |
| --- | --- |
| Cc1cccc(NC(=O)C2CCN(c3ncnc4c3nc3n4CCCCC3)CC2)c1 | > 100 µM |
| Cc1ccc(NC(=O)C2CCN(c3ncnc4c3nc3n4CCCCC3)CC2)cc1F | > 100 µM |
| O=C(NCc1ccc(Cl)c(Cl)c1)C1CCN(c2ncnc3c2nc2n3CCCC2)CC1 | > 100 µM |
| COc1ccccc1N1CCN(CCCNC(=O)C2CCCN(c3ncnc4c3nc3n4CCCCC3)C2)CC1 (stereo not drawn) | > 100 µM |
| Cc1ccc(NC(=O)C2CCCN(c3ncnc4c3nc3n4CCCCC3)C2)cc1F (stereo not drawn) | > 100 µM |
| CN(CCNC(=O)C1CCN(c2ncnc3c2nc2n3CCCCC2)CC1)Cc1ccccc1 | > 100 µM |
| COc1cc(OC)c(NC(=O)C2CCN(c3ncnc4c3nc3n4CCCCC3)CC2)cc1Cl | > 100 µM |
| Cc1ccc(NC(=O)C2CCN(c3ncnc4c3nc3n4CCCCC3)CC2)cc1Cl | > 100 µM |
| Cc1ccc(NC(=O)C2CCCN(c3ncnc4c3nc3n4CCCC3)C2)cc1Br (stereo not drawn) | > 100 µM |
| O=C(Nc1ccc(CN2CCCCC2)cc1)C1CCN(c2ncnc3c2nc2n3CCCCC2)CC1 | > 100 µM |
| O=C(Nc1cccc(Cl)c1)C1CCN(c2ncnc3c2nc2n3CCCCC2)CC1 | > 100 µM |
| O=C(NCCCN1CCN(c2ccccc2)CC1)C1CCCN(c2ncnc3c2nc2n3CCCCC2)C1 (stereo not drawn) | > 100 µM |
| O=C(c1ccco1)N1CCN(C(=O)C2CCN(c3ncnc4c3nc3n4CCCCC3)CC2)CC1 | > 100 µM |
| Cc1ccc(NC(=O)C2CCN(c3ncnc4c3nc3n4CCCC3)CC2)cc1F | > 100 µM |
| O=C(C1CCN(c2ncnc3c2nc2n3CCCCC2)CC1)N1CCOCC1 | > 100 µM |
| O=C(NCc1ccc(Cl)c(Cl)c1)C1CCCN(c2ncnc3c2nc2n3CCCCC2)C1 (stereo not drawn) | > 100 µM |
| Cc1cccc(N2CCN(CCCNC(=O)C3CCCN(c4ncnc5c4nc4n5CCCCC4)C3)CC2C)c1 (stereo not drawn) | > 100 µM |
| COc1cc(Cl)c(C)cc1NC(=O)C1CCN(c2ncnc3c2nc2n3CCCCC2)CC1 | > 100 µM |
| Cc1ccc(NC(=O)C2CCCN(c3ncnc4c3nc3n4CCCCC3)C2)cc1Br (stereo not drawn) | > 100 µM |

| SMILES | IC50 |
| --- | --- |
| O=C(C1CCN(c2ncnc3c2nc2n3CCCCC2)CC1)N1CCN(Cc2ccccc2)CC1 | > 100 µM |
| Cc1ccc(NC(=O)C2CCN(c3ncnc4c3nc3n4CCCCC3)CC2)cc1Br | > 100 µM |
| O=C(NCc1cccc(Cl)c1)C1CCN(c2ncnc3c2nc2n3CCCC2)CC1 | > 100 µM |
| O=C(NCCCN1CCCCC1)C1CCN(c2ncnc3c2nc2n3CCCCC2)CC1 | > 100 µM |
| O=C(NCC1CCN(Cc2ccc(Cl)c(Cl)c2)CC1)C1CCCN(c2ncnc3c2nc2n3CCCC2)C1 (stereo not drawn) | > 100 µM |
| Cc1ccc(NC(=O)C2CCN(c3ncnc4c3nc3n4CCCC3)CC2)cc1C | 20.8 µM (active) |
| O=C(NCC1CCN(Cc2cccc(Cl)c2)CC1)[C@@H]1CCCN(c2ncnc3c2nc2n3CCCCC2)C1 | > 100 µM |
| O=C(NCC1CCN(Cc2cccc(Cl)c2)CC1)[C@H]1CCCN(c2ncnc3c2nc2n3CCCC2)C1 | > 100 µM |
| O=C(C1CCN(c2ncnc3c2nc2n3CCCCC2)CC1)N1CCN(c2ccc(F)cc2)CC1 | > 100 µM |
| O=C(C1CCN(c2ncnc3c2nc2n3CCCCC2)CC1)N1CCC(Cc2ccccc2)CC1 | > 100 µM |
| O=C(NCC1CCN(Cc2cccc(Cl)c2)CC1)C1CCCN(c2ncnc3c2nc2n3CCCCC2)C1 (stereo not drawn) | > 100 µM |
| O=C(C1CCN(c2ncnc3c2nc2n3CCCCC2)CC1)N1CCN(c2ncccn2)CC1 | > 100 µM |
| Cc1cc(Cl)ccc1NC(=O)C1CCN(c2ncnc3c2nc2n3CCCCC2)CC1 | > 100 µM |
| O=C(NCC1CCN(Cc2cccc(Cl)c2)CC1)[C@H]1CCCN(c2ncnc3c2nc2n3CCCCC2)C1 | > 100 µM |
| Cc1ccc(C)c(N2CCN(CCCNC(=O)C3CCCN(c4ncnc5c4nc4n5CCCCC4)C3)CC2)c1 (stereo not drawn) | > 100 µM |
| O=C(NCc1cccc(Cl)c1)C1CCN(c2ncnc3c2nc2n3CCCCC2)CC1 | > 100 µM |
| Cc1ccc(NC(=O)C2CCN(c3ncnc4c3nc3n4CCCCC3)CC2)cc1C | > 100 µM |
| CC1CC(C)CN(C(=O)C2CCN(c3ncnc4c3nc3n4CCCCC3)CC2)C1 (stereo not drawn) | > 100 µM |
| Cc1ccc(NC(=O)C2CCN(c3ncnc4c3nc3n4CCCC3)CC2)cc1Br | 14.7 µM (active) |
